# Screening results from PubChem.
# Compounds with a hit are over-represented: about 13% of the library has one in this group of screens.
# HCV inh = HCV inhibition; Huh7.5.1 HCVcc-Cre infection, luciferase reporter, 44 h; Potency, µM (titrated, usually from 41.8 µM), without a hit: at the highest dose activity change, negative = inhibition, most hits filed as inhibitors; hit rate 3.4% among 340,000; active means well fitted inhibition curve with a large enough effect; inconclusive means small, poorly fitted or top-dose-only effect, or another doubt; inactive means no such curve, though single readings can be large or run the other way; further: potency means the concentration at half of the fitted maximal effect; on the % scale 0 is the no-effect control and ±100 the full control effect
#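 Cells (1,000/well) were plated 4 h before compound, then infected with HCVcc-Cre virus (~0.5 moi). After 44 h further culture, infection was read as luciferase luminescence following a 15 min substrate incubation at room temperature.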
# FMDV inh = blocks foot and mouth disease virus. FMDV antiviral cell-based qHTS. Potency, µM (series often up to 57.9 µM), for inactives: at the top dose activity change, negative = inhibition, most hits filed as inhibitors. hit rate 1.2% among 410,000. AID 1159524; calls by dose curve; tested in HEK293T cells; further: read-out not given here; potency means the concentration at half of the fitted maximal effect; on the % scale 0 is the no-effect control and ±100 the full control effect; nearly all actives have a fitted effect of over 45% in size
# MARV entry inh = Marburg virus entry inhibition. Marburg virus pseudotyped entry inhibition, cell reporter. Potency, µM (highest dose often 37.8 µM), for inactives: top-dose activity change, negative = inhibition, usual class: inhibitors. AID 540276. hit rate 1.8% among 300,000; calls by dose curve; tested in HEK293 cells; further: potency means the concentration at half of the fitted maximal effect; on the % scale 0 is the no-effect control and ±100 the full control effect
# Shiga toxin inh = Shiga toxin inhibition | hit rate 9.2% among 290,000 | AID 2315 | Vero cells, Shiga toxin protein synthesis inhibition reporter | inhibition, % at 38.7 µM; in the data active means inhibition mostly above about 28%, no sharp cut-off; inactive means mostly below about 43%; further: 0% is about no effect
# LASV entry inh = inhibitors of Lassa virus binding or cell entry. Lassa virus pseudotype entry inhibition, cell reporter. Potency, µM (titrated, usually from 37.9 µM), for inactives: at the top dose activity change, negative = inhibition, usual class: inhibitors. hit rate 1.2% among 300,000; calls by dose curve; tested in HEK293 cells; further: potency means the concentration at half of the fitted maximal effect; on the % scale 0 is the no-effect control and ±100 the full control effect; nearly all actives have a fitted effect of over 50% in size
# Cycloheximide cs = affects cycloheximide protein synthesis inhibition readout, counter-screen. cell reporter, cycloheximide protein synthesis inhibition counterscreen. hit rate 12% among 300,000. max response, %. AID 2314; in the data active means max response mostly above about 13%, no sharp cut-off; inactive means mostly below about 14%; further: read at 38.3 µM for the half of the compounds with a filed dose; 0% is about no effect
# An asterisk follows results filed as active; ? = inconclusive; / = no result given; + = active, no number; ! = not confirmed by another sample; [ ] = another dose, or the depositor's remark.
SMILES,HCV inh,FMDV inh,MARV entry inh,Shiga toxin inh,LASV entry inh,Cycloheximide cs
CCC(=Nc1cccc(C(F)(F)F)c1)c1c(O)n(C)c(=O)n(C)c1=O,10%,-31%,1%[46.1 µM],-2,-8%,0
CCOC(=O)c1nnn(CC(=O)N2N=C(c3ccccc3)CC2c2ccccc2)c1C(=O)OCC (stereo not given),11%,1%,-5%,4,-19%,-5
COC(=O)c1cc(=O)n(Cc2ccc3c(c2)OCO3)c(=Nc2ccc(F)cc2)s1,?,13µM*,0%,18,/,-2
CC(=O)O[C@H]1Cc2ccccc2N(C(N)=O)c2ccccc21,/,/,-11%,-15,?,-7
COc1ccc(OC)c(S(=O)(=O)N(C)CC(=O)Nc2ccc3c(c2)OCO3)c1,9%,23%,8%,-7,2%,1
Cc1cccc(C)c1NC(=O)c1ccc(-c2cc(F)ccc2F)o1,/,-30%,/,/,/,/
CCOC(=O)c1c(Oc2ccc(OC)cc2)nnc(-c2ccccc2)c1-c1ccccc1,/,?,-17%[46.1 µM],/,-17%[46.1 µM],/
COc1ccc2nc(S(=O)Cc3ncc(C)c(OC)c3C)[nH]c2c1 (stereo not given),2.2µM*!,-21%,-1%,14,-28%,8
CC(C)=Cc1cccc2[nH]c(O)c(N=Nc3ccc(S(N)(=O)=O)cc3)c12,/,/,/,/,4µM*,/
O=C(NCCCN1CCOCC1)c1cc(-c2ccc(Br)cc2)on1,?,-26%,?,21,-3%,14
CC(C)(C)c1ccc(OCc2ccc(C(=O)NN)o2)cc1,2%,29%,/,116*,/,71*
O=C(N[C@@H](Cc1ccccc1)C(=O)N1CCC2(CC1)NCCc1[nH]cnc12)c1cccc(Br)c1,?,-20%,/,-5,/,9
CN(C)Cc1csc(NC(=O)Nc2cccc(Cl)c2)n1,/,1%,/,/,/,/
COc1ccc(-c2cc3ncnc(Cl)c3s2)cc1,-10%,-4%,-10%[46.1 µM],58,-26%[46.1 µM],33*
C/C(=N\NC(=O)c1cccc(S(=O)(=O)N2CCCC2)c1)c1ccncc1,-21%,-2%,/,/,/,/
COc1ccccc1C(=O)N1CC(=O)Nc2ccc(C)cc2C1c1ccc(F)cc1 (stereo not given),1%,-14%,-3%[46.1 µM],-2,7%[46.1 µM],-2
S=C(NCc1ccccn1)Nc1cccc(Cl)c1,-6%,95%,0%,26,1%,13*
COC(=O)c1ccccc1NC(=S)N(Cc1ccc2c(c1)OCO2)Cc1cc2cc(OC)ccc2[nH]c1=O,11µM*,-11%,?,-6,?,-1
Cc1[nH]c2ccccc2c1CCNC(=O)c1ccc2nccnc2c1,4%,2%,12%,/,?,15*
CCOC(=O)C1CCN(C(=O)Cn2c(=O)c3cccn3c3cccnc32)CC1,11µM*,-13%,/,-14,/,-4
Nn1c(=O)[nH]c2c([nH]c3ccccc32)c1=O,16%,-7%,5%[46.1 µM],-3,-7%,1
Cc1noc(NS(=O)(=O)c2ccc(N/C=C\C(=O)c3ccc(F)cc3)cc2)c1C,15%,10%,-5%[46.1 µM],90*,18%,61*
N#Cc1ccc(-n2c(-c3ccccc3)nnc2-c2ccccc2)cc1C#N,?,/,?,37,5%,30*
Cc1cc(O)cc2c1C(=O)/C(=C/c1ccco1)O2,13%,20%,?,66*,17%[46.1 µM],51*
O=C(Nc1ccccc1)Nc1nc(-c2ccccc2)cs1,-17%,-3%,/,39,/,45*
SMILES,HCV inh,FMDV inh,MARV entry inh,Shiga toxin inh,LASV entry inh,Cycloheximide cs
COc1cc(C(=O)NC(c2ccccc2Cl)c2cc(Cl)c3cccnc3c2O)cc(OC)c1OC (stereo not given),/,-11%,/,/,?,/
COC(=O)c1cccc(NC(=O)c2cccc(-n3cnnn3)c2)c1,/,-12%,/,/,/,/
COC(=O)CSc1nc2ccccn2c(=O)c1C=O,5%,18%,12%[46.1 µM],46*,8%[46.1 µM],18*
O=C(NC1CCCC1)c1ccc(Cl)c(S(=O)(=O)N2CCCCC2)c1,35µM*,-13%,-5%,-4,-4%,-4
O=C(c1ccco1)n1nc(-c2ccco2)nc1SCc1ccccc1,17%,37%,?,43,18%,19*
Cc1ccc(C2=NN(S(=O)(=O)c3ccccc3)C(c3ccccc3O)C2)cc1 (stereo not given),14µM*,43%,?,69*,?,20*
COc1ccc(OCCNc2cc(N3CCCCC3)ccc2[N+](=O)[O-])cc1,?,-21%,?,20,?,0
Cc1cc(C)n2nc(SCC(=O)N3CCN(c4ccccc4)CC3)nc2n1,14%,-11%,19%,/,?,/
CC(C)Cc1nc(SCC(=O)N2CC(C)OC(C)C2)c2c(=O)n(C)c(=O)n(C)c2n1 (stereo not given),-13%,-8%,-2%,-10,9%,-2
Nc1ccc(-c2nc3ncccc3o2)c(Cl)c1,3%,16%,-25%[46.1 µM],60*,?,31*
O=Cc1cc2ccccc2nc1SCc1ccc(Cl)cc1,?,-21%,?,-25,10µM*,-5
S=C(NCCc1ccccc1)N1CCN(C(c2ccccc2)c2ccccc2)CC1,?,3%,?,13,?,2
Cc1cc(C)c(NC(=O)CNC(=O)c2cc(C3CC3)nn2-c2ccccc2)c(C)c1,-15%,-7%,/,/,/,/
Clc1ccc(CN2CCc3nc(Nc4ccc5c(c4)OCCO5)ncc3C2)cc1,/,0%,/,/,-22%[46.1 µM],/
CN(C)c1ccc(/C=C2\CCCc3c2nc2ccccc2c3C(=O)O)cc1,1%,46%,9%[46.1 µM],118*,?,45*
Fc1ccc(OCc2nnc(SCCN3CCOCC3)o2)cc1,17%,0%,?,-12,-1%,12
O=C(NCCc1c[nH]c2ccccc12)C(=O)NCC1OCCCN1S(=O)(=O)c1ccc(F)cc1 (stereo not given),?,?,-35%,-5,?,-6
COc1ccc(C2=NN(CN3C(=O)C(=O)c4ccccc43)C(c3cccc([N+](=O)[O-])c3)C2)cc1 (stereo not given),?,-7%,-17%[46.1 µM],117*,-14%,13*
CC(=O)Nc1c(C)nn(-c2ccccc2)c1N1CCC(C(=O)Nc2ccccc2C(F)(F)F)CC1,/,0%,/,/,-8%[46.1 µM],/
Cc1ccc(/C=C/C2=NN(C)C(=O)CC2)cc1,-9%,23%,?,63*,2%,27*
O=S(=O)(c1cccs1)N1CCC(CO)(Cc2ccc(Cl)cc2)CC1,?,?,7.9µM*,-1,?,1
COc1ccc(-c2csc(Nc3ccccc3)[n+]2CC(O)c2ccc([N+](=O)[O-])cc2)cc1 (stereo not given),8.9µM*,?,/,32,/,18*
CC(C)N1C(=O)CCC1C(=O)NCc1cccs1 (stereo not given),10%,-13%,22%[46.1 µM],73,15%,43*
Cc1nn(C)cc1CN1CCCC(C(=O)c2ccc(-c3ccccc3)c(F)c2)C1 (stereo not given),10µM*,-9%,?,-16,?,-2
N#C/C(=C/C1=C(N2CCOCC2)C(=C/c2ccccc2)/CC1)C(=O)Nc1ccccc1F,-26%,?,0%[46.1 µM],/,-19%[46.1 µM],/
